According to PubChem BioAssay (EPA / NIEHS):
Results filed as inconclusive are left out. The source made the active and inactive calls. Rule for the calls: active = hit-call score of the fitted dose curve at least 0.9, where 1 is the maximum; inconclusive = response in the unintended direction; inactive = score below 0.9.

Legend:
[1] = ACEA_AR_agonist_AUC_viability: ACEA Biosciences xCELLigence Real-Time Cell Analysis on Androgen Receptor Agonism for Viability (AID 2283775)
Method in brief: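 Read-out is area under the impedance curve at 80 h post-dose in 22Rv1 cells, with DMSO as baseline and signal loss taken as reduced viability. Compounds ran in duplicate from 100 uM final.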

[2] = ACEA_AR_antagonist_AUC_viability: ACEA Biosciences xCELLigence Real-Time Cell Analysis on Androgen Receptor Antagonism for Viability (AID 2283776);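 note: 22Rv1 human prostate cancer cells growing on impedance electrode plates; area under impedance growth curve at 80 h after dosing as viability; hits lower the growth signal relative to DMSO meaning cytotoxicity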
Method in brief: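 Viability endpoint from label-free cell-index monitoring: 22Rv1 cultures treated with an eight-point 1:4 dilution series starting at 100 uM final, AUC at 80 h fitted against DMSO.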

[3] = ACEA_ER_AUC_viability: ACEA Biosciences xCELLigence Real-Time Cell Analysis on Estrogen Receptor Agonism for Viability (AID 2283782);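 note: continuous compound exposure with impedance area under curve over 80 h; hit means loss of impedance signal meaning reduced cell growth or viability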
Method in brief: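 T47D cells preconditioned in phenol red-free RPMI with charcoal-stripped FBS, then dosed with 8-point 1:4 series from 100 uM (up to 0.5% DMSO). Impedance monitored up to ~80 h; area-under-curve loss versus DMSO taken as viability.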

Compound: CC1=CC(=O)NS(=O)(=O)O1
- outcome [1]: inactive
- outcome [2]: inactive
- outcome [3]: inactive

Compound: CC(C)=CCCC(C)CC=O (stereo not given)
- outcome [1]: inactive
- outcome [2]: inactive
- outcome [3]: inactive

Compound: CCCCCCCCC
- outcome [1]: inactive
- outcome [3]: inactive

Compound: CC(=O)C=CC1=C(C)CCCC1(C)C
- outcome [1]: inactive
- outcome [3]: inactive

Compound: NCCCCCCN
- outcome [2]: inactive
- outcome [3]: inactive

Compound: Cc1ccc(O)c(C(C)(C)C)c1
- outcome [1]: inactive
- outcome [2]: inactive
- AC50 [3]: 26.2 µM (active)

Compound: CC(C)(C#N)c1cc(Cn2cncn2)cc(C(C)(C)C#N)c1
- AC50 [2]: 30 µM (active)

Compound: CCCCCCCCCCCCCOS(=O)(=O)O
- outcome [2]: inactive

Compound: CCCC1CCC(=O)O1 (stereo not given)
- outcome [2]: inactive
- outcome [3]: inactive

Compound: COC(=O)c1ccc(C)cc1
- outcome [3]: inactive

Compound: O=c1cc(-c2ccccc2)oc2cc(O)cc(O)c12
- outcome [2]: inactive

Compound: C=CC[N+](C)(C)CC=C
- outcome [2]: inactive

Compound: CCCOCC(C)O (stereo not given)
- outcome [1]: inactive
- outcome [3]: inactive

Compound: BrC1CCC(Br)C(Br)CCC(Br)C(Br)CCC1Br (stereo not given)
- outcome [1]: inactive
- outcome [2]: inactive
- AC50 [3]: 8.63 µM (active)

Compound: O=C1NC(=O)c2ccccc21
- outcome [2]: inactive

Compound: C[Si](O[Si](C)(C)C)O[Si](C)(C)C
- outcome [2]: inactive
- outcome [3]: inactive

Compound: CC1(C)[C@@H]2CC[C@@]1(C)[C@H](O)C2
- outcome [1]: inactive
- outcome [2]: inactive
- outcome [3]: inactive

Compound: C=CC(C)(O)CCC=C(C)CCC=C(C)C (stereo not given)
- outcome [1]: inactive
- AC50 [3]: 67.1 µM (active)

Compound: CCCCCCCCCCN
- outcome [1]: inactive
- AC50 [3]: 45.2 µM (active)

Compound: CC1CC(OC(=O)c2ccccc2O)CC(C)(C)C1 (stereo not given)
- outcome [2]: inactive
- AC50 [3]: 78.4 µM (active)

Compound: CC(C)(C)C(=O)c1ccccc1
- outcome [1]: inactive
- outcome [3]: inactive

Compound: CN(C)CCOCCN(C)C
- outcome [3]: inactive

Compound: CC(=O)OCCOC(C)=O
- outcome [2]: inactive
- outcome [3]: inactive

Compound: Cc1ccc(S)cc1
- outcome [1]: inactive
- outcome [3]: inactive

Compound: CCCCOCCOCCOCCOCCO
- outcome [2]: inactive

Compound: CC(C)c1cccc(O)c1
- outcome [2]: inactive
- outcome [3]: inactive

Compound: CCCCc1ccc(N)cc1
- outcome [1]: inactive
- outcome [2]: inactive
- outcome [3]: inactive

Compound: CCCC/C=C\CCCCCCCCCC=O
- outcome [1]: inactive
- outcome [2]: inactive
- AC50 [3]: 91.2 µM (active)

Compound: O=C[C@@H](O)[C@H](O)[C@H](O)CO
- outcome [1]: inactive
- outcome [2]: inactive
- outcome [3]: inactive

Compound: CCCCCCC#CC(=O)OC
- outcome [3]: inactive

Compound: O=C1CCc2ccccc2O1
- AC50 [3]: 38 µM (active)

Compound: C=CC(=O)OCCOCCOCC
- AC50 [3]: 81.2 µM (active)

Compound: CC(C)[C@@H]1CC[C@@H](C)CC1=O
- outcome [3]: inactive

Compound: C=C(C)[C@@H]1CCC2=CC(=O)C[C@@H](C)[C@]2(C)C1
- AC50 [3]: 80.7 µM (active)

Compound: CCCCCCOC(=O)CC
- AC50 [3]: 23.9 µM (active)

Compound: CC(CCO)CCc1ccccc1 (stereo not given)
- AC50 [3]: 50 µM (active)

Compound: NC(=O)c1ccccc1Cl
- AC50 [3]: 27.1 µM (active)

Compound: C=COCCOCCOCCOC=C
- outcome [3]: inactive

Compound: CCCCCCOC(=O)CCCCC
- outcome [3]: inactive

Compound: C=C(C)C1CCC(C)CC1O (stereo not given)
- AC50 [3]: 50 µM (active)

Compound: CCCc1ccccc1O
- AC50 [3]: 64.2 µM (active)

Compound: Nc1nc2ccc([N+](=O)[O-])cc2s1
- AC50 [3]: 50 µM (active)

Compound: O=C(O)CCSCCC(=O)O
- outcome [3]: inactive

Compound: O=P(c1ccccc1)(c1ccccc1)c1ccccc1
- outcome [3]: inactive

Compound: Fc1c(F)c(F)c(Br)c(F)c1F
- outcome [3]: inactive

Compound: CC(C)[C@H]1CC[C@@H](C)CC1=O
- outcome [3]: inactive

Compound: CCCCC/C=C/C=C/C=O
- AC50 [3]: 81.1 µM (active)

Compound: CC1CCC(C(C)(C)O)CC1 (stereo not given)
- outcome [3]: inactive

Compound: CC1CCC2CC1C2(C)C (stereo not given)
- outcome [3]: inactive

Compound: O=c1[nH]nnc2ccccc12
- outcome [3]: inactive

Compound: [Ca+2]
- outcome [3]: inactive

Compound: CC(C)(N)CO
- outcome [3]: inactive

Compound: CCC(=O)/C=C/C1C(C)=CCCC1(C)C (stereo not given)
- outcome [3]: inactive

Compound: CCn1c2ccccc2c2cc(N)ccc21
- outcome [3]: inactive

Compound: CC(C)=CCCC(C)=CCCC(C)=CCO
- AC50 [3]: 84.2 µM (active)

Compound: Nc1cccc(S(=O)(=O)c2cccc(N)c2)c1
- outcome [3]: inactive

Compound: Clc1ccc(Cl)c(Cl)c1Cl
- outcome [3]: inactive

Compound: COc1ccc(NC(=O)CC(C)=O)cc1
- outcome [3]: inactive

Compound: C=CCOC(=O)CCC1CCCCC1
- AC50 [3]: 75.5 µM (active)

Compound: O=C(O)c1cccc([N+](=O)[O-])c1
- outcome [3]: inactive

Compound: Nc1ccc(S(=O)(=O)O)c(N)c1
- outcome [3]: inactive

Compound: O=C(O)CCCCCCCCCCC(=O)O
- AC50 [3]: 37.7 µM (active)

Compound: COc1cccc(OC)c1
- outcome [3]: inactive

Compound: C=CCOc1nc(OCC=C)nc(OCC=C)n1
- outcome [3]: inactive

Compound: CCCCCC=CCC(=O)OC
- outcome [3]: inactive

Compound: OCC(CO)(CO)COCC(CO)(CO)CO
- outcome [3]: inactive

Compound: CC(=O)c1c(C)cc(C(C)(C)C)cc1C
- AC50 [3]: 77.7 µM (active)

Compound: NCCNCCN
- outcome [3]: inactive

Compound: Nc1ccc(F)c([N+](=O)[O-])c1
- AC50 [3]: 26.5 µM (active)

Compound: O=C[C@H](O)[C@H](O)[C@H](O)CO
- AC50 [3]: 23.6 µM (active)

Compound: CC1(C)[C@H]2CC[C@]1(C)[C@H](O)C2
- outcome [3]: inactive
